# Gal4-VP16 FLuc: inhibits Gal4-VP16 luciferase reporter, ROR gamma counter-screen; Drosophila S2 Gal4-VP16 UAS-luciferase, luminescence, 20 h; Potency, µM (titrated, usually from 53.6 µM), inactives show top-dose activity, negative = inhibition, usual class: inhibitors; actives 3.5% (n = 310,000);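 also: Gal4-VP16 expression switched on by copper sulfate through the metallothionein promoter; % is scaled to controls: 0 for no effect and ±100 for the full control effect; nearly all actives have a fitted effect of over 50% in size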
# ClpP mod: qHTS Assay for Activators of ClpP. ATP-dependent Clp protease proteolytic subunit (Bacillus subtilis (strain 168)), P80244. purified B. subtilis ClpP, FRET peptide cleavage, 20 min. Potency, µM (titrated, usually from 57.5 µM), for the others: top-dose activity change, negative = active. actives 1.9% (n = 340,000). AID 651965, 2013; active = well fitted falling curve with a large enough effect; inconclusive = small, poorly fitted or top-dose-only effect; inactive = no such curve, though single readings can be large or run the other way; also: the source files actives as falling curves though it sought activators and does not explain the sign; nearly all actives have a fitted effect of over 65% in size
# Target sequence (P80244 whole entry, looked up): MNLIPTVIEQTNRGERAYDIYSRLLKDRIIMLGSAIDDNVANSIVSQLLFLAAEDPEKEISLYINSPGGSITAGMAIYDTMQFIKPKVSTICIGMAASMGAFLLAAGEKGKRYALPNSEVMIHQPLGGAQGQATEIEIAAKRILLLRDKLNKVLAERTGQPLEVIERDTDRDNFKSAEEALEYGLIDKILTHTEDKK
#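 ClpP 10 microg/mL final, pH 8 Tris/KCl buffer with BSA, glycerol, Tween-20; compound pinned in; FRET-FV substrate; RT 20 min; Ex320/Em430; ΔFRET vs ADEP 5.8 microM, DMSO, no enzyme.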
# Epigenetic reg: epigenetic control regulation, reporter derepression; murine LDR cells, GFP reporter derepression, 30 h; Potency, µM (titrated, usually from 53.9 µM), for the others: at the top dose GFP activation, most hits filed as activators; actives 0.2% (n = 280,000); AID 1865; also: % of control where 0% means no effect; nearly all actives have a fitted effect of over 60% in size
#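 Derepression of a silenced CMV-GFP reporter in murine LDR cells is scored by enumerating GFP-positive cells with a laser-scanning microplate cytometer after 30 hours of treatment at 37 C.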
# Sfp PPTase inh: Sfp phosphopantetheinyl transferase inhibition; actives 3.5% (n = 310,000); Biochemical Sfp PPTase activity, qHTS; Potency, µM, without a hit: largest response in the series, negative = inhibition, usual class: inhibitors; AID 1490; Q9F4F7;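 also: the enzyme is Sfp with the accession as filed and its product quenches rhodamine fluorescence; 0% = enzyme reaction without inhibitor and -100% = no enzyme wells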
#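 Step 1, compound plus 15 nM Sfp-PPTase, 15 min, room temperature. Step 2, add rhodamine-CoA (5 uM) and BHQ-2-YbbR (12.5 uM). Step 3, read 525/598 nm fluorescence at 0 and 30 min.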
# RORg inh: blocks mouse ROR gamma transcriptional activity; Drosophila S2 Gal4-RORgamma UAS-luciferase reporter, 20 h; actives 5.4% (n = 310,000); AID 2551; Potency, µM (top dose mostly 53.6 µM), without a hit: top-dose activity change, negative = inhibition, hits mostly inhibitors; also: % is scaled to controls: 0 for no effect and ±100 for the full control effect; nearly all actives have a fitted effect of over 60% in size
# Target sequence (P51450 whole entry, looked up, the tested form may be a part): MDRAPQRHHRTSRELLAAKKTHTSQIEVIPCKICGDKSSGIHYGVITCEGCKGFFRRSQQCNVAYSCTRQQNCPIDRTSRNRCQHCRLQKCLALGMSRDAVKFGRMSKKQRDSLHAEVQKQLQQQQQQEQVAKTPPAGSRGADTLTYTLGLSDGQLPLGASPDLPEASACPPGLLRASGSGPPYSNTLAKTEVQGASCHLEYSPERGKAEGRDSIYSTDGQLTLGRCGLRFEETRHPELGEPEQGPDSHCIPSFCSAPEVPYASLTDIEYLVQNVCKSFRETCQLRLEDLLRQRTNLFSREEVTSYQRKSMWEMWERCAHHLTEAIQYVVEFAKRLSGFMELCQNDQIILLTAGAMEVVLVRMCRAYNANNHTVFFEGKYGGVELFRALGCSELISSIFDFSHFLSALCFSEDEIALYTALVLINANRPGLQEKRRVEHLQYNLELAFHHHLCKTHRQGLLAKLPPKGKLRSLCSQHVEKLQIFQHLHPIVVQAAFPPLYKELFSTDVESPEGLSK
#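 Luminescence from a UAS-regulated Photinus luciferase reporter in stably transfected Drosophila Schneider cells is measured; decreased signal marks ROR gamma inhibition. Fusion expression is induced by 700 uM copper sulfate for 20 hr.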
# PINK1 modulator: changes PINK1 expression | PINK1 immunofluorescence, high-content cytometry, 24 h | Potency, µM (highest dose often 76.6 µM), inactives show at the highest dose activation (PINK1 increase), hits mostly activators | AID 624263 | actives 0.2% (n = 410,000); active = well fitted activation curve with a large enough effect; inconclusive = small, poorly fitted or top-dose-only effect; cell line not stated here; also: % of control where 0% means no effect; nearly all actives have a fitted effect of over 65% in size
#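 Stable cell line, 250 cells/well, 12 h attachment; compounds pinned at 5 concentrations, 24 h; CCCP control. Fixed with nuclear dye, primary antibodies 12 h at 10 degrees C, secondary plus cell stain; laser-scanning cytometer read.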
# An asterisk follows results filed as active; u = inconclusive; x = no result given; [ ] = remark or other dose. Sampled rows, rich in hits. Any-hit rate of the full collection: about 8.1%. Unless noted, calls follow the shape of the dose curve; as a rule, active = well fitted curve in the direction sought with a large enough effect; inconclusive = small, poorly fitted or top-dose-only effect, or another doubt; inactive = no such curve, though single readings can be large; an effect the other way counts as inactive or inconclusive. Potency is read from the fitted curve at half-maximal effect.
SMILES,Gal4-VP16 FLuc,ClpP mod,Epigenetic reg,Sfp PPTase inh,RORg inh,PINK1 modulator
COc1ncc2nc(-c3ccc(F)cc3)c(=O)n(Cc3ccc(F)cc3)c2n1,-15%,x,x,-15%,-34%,0%
COc1ccccc1NC(=O)c1nc(S(=O)(=O)Cc2ccccc2)ncc1Cl,5µM*,x,x,-12%,7.1µM*,-2%
Cc1cc(=O)oc2cc(OCC(=O)NC3CCCC3)ccc12,-1%,5%,x,11%,0%,0%
CC(C)c1ccc(NC(=O)C2CCCN(S(=O)(=O)c3ccc4[nH]c(=O)ccc4c3)C2)cc1 (centres undefined),x,-2%,0%,x,x,0%
CCC(=O)Oc1ccc(C2Nc3ccccc3-c3nnc(SC)nc3O2)cc1 (centres undefined),x,0%,-1%,x,x,-1%
C/C(CC(=O)NC12CC3CC(CC(C3)C1)C2)=N\NC(=O)c1cnccn1,u,x,u,50µM*,13µM*,1%
Clc1ccc(OCc2cn3ccccc3n2)c2ncccc12,u,x,2%,-27%,11µM*,4%
Cc1ccc(N2CCN(C(=O)c3cn(C)c4ccc(S(=O)(=O)N(C)C)cc4c3=O)CC2C)cc1 (centres undefined),x,-5%,-2%,x,x,1%
Cc1ccccc1Cn1c(CN2CCC(C(=O)NCCc3ccccc3)CC2)cc2ccccc21,x,-9%,-1%,x,x,1%
Cc1ccccc1NC(=S)NC(=O)c1cncc(Br)c1,u,-2%,1%,3%,u,2%
Cc1ccc(Cl)cc1NC(=O)Nc1nnc(N(C)Cc2ccccc2)s1,x,0%,-6%,x,x,1%
CN(C)C=Nc1ncc2c3ccccc3n(Cc3ccccc3)c2c1C#N,6%,32µM*,1%,-4%,-21%,7%
Cc1cc(C)c(COc2ccc(/C=N/n3c(C)n[nH]c3=S)cc2)c(C)c1,7.1µM*,-1%,4%,50µM*,2.8µM*,5%
CCOc1ccc(-c2nonc2NC(=O)c2oc3ccc(F)cc3c2C)cc1,x,-19%,0%,x,x,9%
O=C(CSc1nc2ccsc2c(=O)n1Cc1ccccc1F)NCc1ccccc1,x,4%,-1%,x,x,4%
Cc1ccc(CNC(=O)CCCn2c(=O)c3ccccc3n(CC(=O)C(C)(C)C)c2=O)cc1,x,-12%,1%,x,x,-1%
CN(CC(=O)Nc1ccc(N2CCOCC2)cc1)CC(=O)Nc1ccc(N2CCOCC2)cc1,-14%,0%,0%,-7%,18%,1%
COc1cc2c3c(c1)/C(=C1/SC(NC(C)=O)=NC1=O)C(=O)N3C(C)(C)C=C2C,u,-1%,0%,35µM*,4%,2%
Cc1ccc(C(=O)NC(=S)Nc2ccc3[nH]c(=O)[nH]c3c2)cc1,-7%,-4%,0%,-15%,4%,1%
COc1ccc(NC(=S)N(CCC(C)C)C(C)c2ccncc2)cc1 (centres undefined),u,x,5%,-15%,u,4%
O=c1oc2c(CN3CCOCC3)c(O)ccc2cc1-c1ccc(Cl)cc1,x,3%,-1%,x,x,3%
COc1cc2nc(CN(C)Cc3nc4ccccc4c(=O)[nH]3)[nH]c(=O)c2cc1OC,3.5µM*,-11%,-1%,15%,1.6µM*,3%[38.3 µM]
S=C1NC(C23CC4CC(CC(C4)C2)C3)=CC(c2ccc3c(c2)OCO3)N1 (centres undefined),u,x,-7%,3%,0.71µM*,0%
COCCCNC(=O)c1ccc(-n2c(-c3ccccc3)cc3c2CCC(C)C3)cc1 (centres undefined),x,-17%,10%,x,x,-1%
Cc1cccc(CS(=O)(=O)Cc2ccc(C(=O)NCc3ccc(Cl)cc3)o2)c1,x,-4%,0%,x,x,4%
SMILES,Gal4-VP16 FLuc,ClpP mod,Epigenetic reg,Sfp PPTase inh,RORg inh,PINK1 modulator
CCc1ccc(/C=C(/C#N)C(N)=S)s1,-2%,x,0%,-9%,u,1%
CCN(CC)CCn1c(NCc2ccc(C)o2)nc2ccccc21,3%,1%,0%,4%,0.5µM*,-1%
COc1ccc(C(=O)NC(=S)NNC(=O)c2ccc(NC(=O)C(C)C)cc2)cc1,16µM*,1%,-2%,1%,u,1%
C[C@H](NC(=O)c1nc[nH]c1C(=O)NC1CCN(C(=O)OC(C)(C)C)CC1)C(=O)OC(C)(C)C,11µM*,1%,-1%,8%,u,-1%
CC(C)OC(=O)c1c2c(n3ccccc13)C(=O)c1ccccc1C2=O,-12%,x,10µM*,u,-24%,11%
NC(=O)COc1ccc(/C=C2\C(=O)ON=C2c2ccccc2)cc1,x,1%,x,x,x,2%
COCCCNc1ncnc2sc(C(=O)N3CCOCC3)c(C)c12,x,x,x,x,x,2%
N#Cc1nc(-c2ccc(F)cc2)oc1N1CCN(C(=O)c2ccco2)CC1,-13%,3.2µM*,x,-11%,25%,2%
CCOC(=O)c1sc(C)c2c1NC(C)(c1cccs1)NC2=O (centres undefined),2%[0.365 µM],28µM*,-1%,16%,u,-3%[38.3 µM]
CCc1ccc(NC(=O)CSc2cn(CC(=O)N3CCOCC3)c3ccccc23)cc1,x,4%,3%,x,x,0%
COC(=O)C(=O)Nc1cccc2cccnc12,x,x,x,x,x,-1%
CC(=O)c1cccc(NC(=O)CCCSc2nc(-c3ccco3)cc(C(F)(F)F)n2)c1,x,-2%,-1%,x,x,10%
c1ccc(COc2ccccc2CNC23CC4CC(CC(C4)C2)C3)cc1,u,x,-1%,56µM*,u,-1%
Cc1cc(C)n(-c2nc3ccccc3c(=O)n2OCC(=O)Nc2c(C)cccc2C)n1,u,1%,-1%,10%,11µM*,4%
Nc1nc2c(ncn2-c2ccccc2)c(=O)[nH]1,x,-4%,x,x,x,1%
S=C(N/N=C/c1cccc2ccccc12)Nc1cccc(Cl)c1,7.9µM*,x,4%,18%,0.45µM*,7%
CC1=C(C)CC(C(=O)Nc2nccs2)C(C(=O)O)C1 (centres undefined),4%,x,x,13%,1%,4%
C=CCN(CC=C)CC(O)CN(c1cc([N+](=O)[O-])ccc1OC)S(=O)(=O)c1ccccc1 (centres undefined),-7%,0%,3%,79µM*,0%,3%
Cc1cccnc1NC(=O)Nc1cccc(C(F)(F)F)c1,1%,-1%,-1%,14%,23%,18%
O=C(CCC1N=C2c3ccccc3N=C(SCc3cccc(Cl)c3)N2C1=O)NCc1ccco1 (centres undefined),0%,35µM*,-2%,u,u,2%
CCCCn1c(CCn2nc(C)c(Br)c2C)n[nH]c1=S,u,-1%,-3%,3%,11µM*,0%[38.3 µM]
O=C(NCCc1ccccc1)c1ccc2c(c1)OCO2,5µM*,x,x,8%,2.8µM*,0%
COc1ccccc1Nc1c2c(nc3ccccc13)CCC2,0%,x,x,11%,2%,u
O=C(NCC1(N2CCOCC2)CCCCCC1)c1cnn(-c2nccc(-c3ccco3)n2)c1C1CC1,x,x,x,x,x,1%
Cc1ccccc1CNC(=O)c1cccc(NC(=O)N2CCSc3ncccc32)c1,x,32µM*,0%,x,x,-1%

# Assay outcomes deposited in PubChem BioAssay by National Center for Advancing Translational Sciences (NCATS).
